From PubChem BioAssay AID1159580 (chemical genetic matrix, 2015)
Among all 5,500 compounds or so, about 2,000 (36%) were called active. About 18% were inconclusive and are not listed. No stated cut-off is given here; in the data, active means normalized growth mostly below about 0.91 (no sharp cut-off); inconclusive means no clear call, values can overlap the other calls; inactive means mostly above about 0.92. Some of the results follow.

Test: chemical genetic growth profiling, strain panel (AID 1159580);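 further: tested at 20 µM; growth read once vehicle control cultures reached saturation at 30 °C; 1 = growth at the plate median or of vehicle wells; lower values mean less growth of the strain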
Conditions: S. cerevisiae deletion strains, growth OD

Measured: normalized growth

CC(=O)Nc1ccc(S(=O)(=O)Nc2ncccn2)cc1
inactive: locus YAL013W, strain DEP1, hits give low values 1.01 | locus YBR229C, strain ROT2, hits give low values 0.992 | locus YCL061C, strain MRC1, hits give low values 1.02 | locus YDL101C, strain DUN1, hits give low values 0.995 | locus YDL134C, strain PPH21, hits give low values 0.997 | locus YDR150W, strain NUM1, hits give low values 0.921 | locus YEL061C, strain CIN8, hits give low values 1.01 | locus YGR078C, strain PAC10, hits give low values 1 | locus YHR030C, strain SLT2, hits give low values 1.08 | locus YHR087W, strain rtc3, hits give low values 0.987 | locus YJR043C, strain POL32, hits give low values 1.01 | locus YJR075W, strain HOC1, hits give low values 0.994 | locus YLR039C, strain RIC1, hits give low values 1.02 | locus YLR058C, strain SHM2 (second series), hits give low values 1.03 | locus YLR085C, strain ARP6, hits give low values 0.958 | locus YLR262C, strain YPT6, hits give low values 1.13 | locus YML094W, strain GIM5, hits give low values 0.981 | locus YMR219W, strain ESC1, hits give low values 1 | locus YMR263W, strain SAP30, hits give low values 1 | locus YMR307W, strain GAS1, hits give low values 0.919 | locus YNL153C, strain GIM3, hits give low values 1.01 | locus YNL298W, strain CLA4 (second series), hits give low values 1 | locus YNL322C, strain KRE1, hits give low values 0.999 | locus YNR030W, strain Alg12, hits give low values 1.01 | locus YPL055C, strain LGE1, hits give low values 0.92 | locus YPL241C, strain CIN2, hits give low values 0.963 | locus YPR135W, strain CTF4, hits give low values 1.08
